Compounds with a hit are over-represented: about 7.3% of the library has one in this group of screens.
FLuc inh = inhibitors of firefly (Photinus pyralis) luciferase | AID 1347043 | P08659 | Potency, µM (highest dose often 115 µM), usual class: inhibitors | purified P. pyralis luciferase, luminescence, biochemical | actives 2.5% (n = 76,000); also: potency is read from the fitted curve at half-maximal effect; nearly all actives have a fitted effect of over 65% in size
Target sequence (P08659 whole entry, looked up): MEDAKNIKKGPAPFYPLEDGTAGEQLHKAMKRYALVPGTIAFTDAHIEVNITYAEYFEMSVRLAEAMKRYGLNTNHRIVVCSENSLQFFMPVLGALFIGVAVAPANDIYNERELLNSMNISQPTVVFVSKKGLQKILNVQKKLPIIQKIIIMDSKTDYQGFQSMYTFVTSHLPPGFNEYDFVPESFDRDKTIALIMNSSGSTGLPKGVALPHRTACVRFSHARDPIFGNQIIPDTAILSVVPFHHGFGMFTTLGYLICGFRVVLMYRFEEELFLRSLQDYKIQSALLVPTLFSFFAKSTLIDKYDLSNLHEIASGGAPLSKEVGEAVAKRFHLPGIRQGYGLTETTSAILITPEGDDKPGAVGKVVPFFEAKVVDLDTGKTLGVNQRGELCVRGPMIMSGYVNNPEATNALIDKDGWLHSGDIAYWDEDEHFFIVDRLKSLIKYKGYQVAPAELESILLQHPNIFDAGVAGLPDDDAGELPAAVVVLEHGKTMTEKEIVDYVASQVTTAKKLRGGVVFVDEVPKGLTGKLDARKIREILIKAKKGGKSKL
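Luminescence read by CCD imaging after purified firefly luciferase (10nM final) was added to substrate buffer holding 10uM D-luciferin and 10uM ATP, pH 7.5, pre-dosed with compound.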
HEK293 viab = counter-screen for SNCA expression inhibitors: cell viability; AID 1671193; actives 0.12% (n = 150,000); HEK-293-SNCA-luc viability, GF-AFC fluorescence, 24 h; Potency, µM (top dose mostly 57.1 µM), for the others: at the top dose activity change, negative = cytotoxicity, hits mostly cytotoxic;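 also: potency is read from the fitted curve at half-maximal effect; 0% = DMSO-treated cells and -100% = medium-only wells without cells; nearly all actives have a fitted effect of over 30% in size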
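HEK-293-SNCA-luc cells (1500/well) plated 24 h, then exposed 24 h to a dilution series; GF-AFC added 30 min at 37C, fluorescence 405/540 nm; normalised to medium-only and DMSO wells, Hill fit.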
HEK293 tox = kills HEK 293 cells | HEK 293 viability, ATP luminescence (CellTiter-Glo), 48-72 h | Potency, µM (titrated, usually from 115 µM), without a hit: at the top dose activity change, negative = cytotoxicity, actives largely listed as inhibitors | actives 6.6% (n = 94,000) | AID 1345083; also: potency is read from the fitted curve at half-maximal effect; nearly all actives have a fitted effect of over 60% in size
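250 HEK 293 cells/well; compound by pintool; incubated 48 or 72 hr at 37 degree Celsius; CellTiter-Glo added, 10 min RT, luminescence imaged.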
IP6K1 inhibitor = inhibitors of human IP6K1; activity change, % (series mostly up to about 58 µM); AID 1645851; actives 0.81% (n = 140,000); Q92551; IP6K1 kinase, ADP-Glo luminescence, 2 h; stronger effect = lower value; in the data active = activity change below about -25%
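ADP-Glo luminescence measures ADP made by human IP6K1 during a 2 h RT reaction with ATP/IP6 (mix at 1.3 mM/130 uM); top library doses 57.5 and 19.1 uM final.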
NIH3T3 tox = NIH 3T3 cell cytotoxicity. NIH 3T3 viability, CellTiter-Glo ATP luminescence, 48-72 h. Potency, µM (titrated, usually from 96.7 µM), without a hit: top-dose activity change, negative = cytotoxicity, actives largely listed as inhibitors. actives 4.3% (n = 94,000). AID 1345082; also: potency is read from the fitted curve at half-maximal effect; nearly all actives have a fitted effect of over 55% in size
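Cells were seeded at 400 per well, treated with pin-transferred compound, and kept 48 or 72 hr at 37 °C before CellTiter-Glo addition and luminescence imaging of cellular ATP.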
SNCA expr inh = inhibitors of alpha-synuclein (SNCA) gene expression; HEK-293 SNCA-luciferase knock-in, luminescence, 24 h; Potency, µM (series often up to 57.2 µM), inactives show at the top dose activity change, negative = inhibition, usual class: inhibitors; actives 0.17% (n = 140,000); AID 1671194;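 also: potency is read from the fitted curve at half-maximal effect; plate controls were DMSO cells for no effect and cell-free wells for full effect; nearly all actives have a fitted effect of over 45% in size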
Active calls of the source: *; i = inactive; ? = inconclusive; · = not tested or not shown; [ ] = another dose, or the depositor's remark. Unless noted, calls follow the shape of the dose curve; as a rule, active = well fitted curve in the direction sought with a large enough effect; inconclusive = small, poorly fitted or top-dose-only effect, or another doubt; inactive = no such curve, though single readings can be large; an effect the other way counts as inactive or inconclusive. Unless noted, % is scaled to controls: 0 for no effect and ±100 for the full control effect.

SMILES	FLuc inh	HEK293 viab	HEK293 tox	IP6K1 inhibitor	NIH3T3 tox	SNCA expr inh
COCc1noc([C@@H]2CN(C(=O)c3cccc(C)c3)C[C@H]2COC)n1	i	3%	-1%	-10	i	14%
CCCCN(CCC(=O)NCCc1ccccc1)C(=O)c1cc(C)oc1C	i	?	14µM*	-12	35µM*	-10%
Cc1nc(-c2cccc(NC(=O)N[C@H](C)c3onc(C)c3C(=O)O)c2)no1	i	3%[87.6 µM]	i	2	-5%[174 µM]	4%[87.6 µM]
CCN(Cc1ccccc1)C(=O)CCC[C@@H]1[C@H]2CCCN3CCC[C@@H](CN1C(=O)c1ccccc1)[C@@H]23	i	3%	?	1	-23%	-28%
CC(C)(C)CC(=O)Nc1nc2c(s1)C[C@@H]1[C@](C)(CO)[C@H](O)CC[C@@]1(C)[C@@H]2CC(=O)NC1CCCCC1	i	0%	?	-4	79µM*	3%
CC1=C(C(=O)OC(C)(C)C)C(c2ccccc2)N2C(CC(=O)NCc3ccco3)=CSC2=N1 (configuration not stated)	i	-7%	?	30	?	2%
O=C(NCC1(COc2cccnc2)C[C@@H](O)[C@@H](O)C1)C1CC1 (some centres not stated)	i	?	32µM*	7	?	?
O=C(c1ccco1)N1C[C@@H]2C(CN(CC#Cc3ccccc3)C3CC3)[C@@H]2C1 (some centres not stated)	i	-17%	?	15	?	-6%
Cc1csc(NC(=O)c2cnc3c(c2)N(C(=O)Cc2ccc(C(C)C)cc2)CCC3)n1	i	?	35µM*	2	?	?
O=C(Nc1ccc(Cl)cc1)N1CCN(Cc2ccccc2-c2cccnc2)CC1	·	-5%[12.5 µM]	?	3	35µM*	22%
O=C(NCc1ccc(F)cc1)N1CCC(N2CC3CC(C2)[C@H]2CCCC(=O)N2C3)CC1 (some centres not stated)	i	2%	-5%	24	i	6%
Cn1cc(-c2ccccc2Oc2ccccc2)c2nc(CN3CCOCC3)cn2c1=O	i	-3%[87.6 µM]	-7%[172 µM]	-4	89µM*	39%[87.6 µM]
CCS(=O)(=O)c1ncc(Cl)c(C(=O)N(Cc2ccccc2)Cc2ccco2)n1	·	8.9µM*	·	-5	·	?
CC(C)(C)CC(=O)Nc1cnc(-c2ccc(Cl)cc2)nc1	0.28µM*	-1%	45µM*	-4	40µM*	?
COc1ccccc1Nc1ccnc(N2CCC[C@H]2C(=O)N2CCC(Cc3ccccc3)CC2)n1	·	?	40µM*	-1	?	?
CC(C)NC(=O)c1cc(-c2ccc([S+](C)(=O)[O-])cc2)c2cccn2n1	·	-13%	?	-3	?	37%
O=C1NC2(CCN(C(=O)c3ccccc3F)C2)N=C1c1ccncc1 (configuration not stated)	i	-1%	i	-2	i	-16%
CCOc1ccc(-c2nc(C3CC(=O)N(Cc4ccccc4OC)C3)no2)cc1 (configuration not stated)	i	-15%	45µM*	-1	22µM*	?
COc1cccc(C(=O)Nc2ccc3nc(SCCOc4ccccc4)sc3c2)c1	·	-5%	·	7	·	-5%
COc1cccc(-c2nc(-c3c(C)noc3C)cc3cc(C)oc23)c1	i	3%[87.6 µM]	?	15	?	29%[87.6 µM]
CC1(C(=O)NCCN2CCOCC2)CCCc2cnc(NCc3ccccc3)nc21 (configuration not stated)	i	6%[87.6 µM]	-5%[172 µM]	2	?	1%[87.6 µM]
CC(C)(C)C(=O)NC1CCN(c2nccc(Nc3ccccc3F)n2)CC1	·	3%[12.5 µM]	?	-2	-42%	-18%
COc1ccccc1OC1CCN(Cc2ccccc2C#N)CC1	i	4%	?	3	?	-9%
CC1=C[C@@H](CN2CCCCC2)[C@H](C(C)C)C[C@H]1Cc1nnc(-c2cncn2C)o1	i	-1%[87.6 µM]	100µM*	6	?	11%[87.6 µM]
CC(C)C1=NOC2(CCN(Cc3cccc4ccccc34)CC2)C1	i	-1%[87.6 µM]	-3%[172 µM]	-3	-2%[138 µM]	38%[87.6 µM]
SMILES	FLuc inh	HEK293 viab	HEK293 tox	IP6K1 inhibitor	NIH3T3 tox	SNCA expr inh
O=C(c1ccncc1)N1CCC(c2noc(COc3ccc(F)cc3)n2)CC1	i	-2%	?	-4	-24%	18%
C#CCNC(=O)c1cc(-c2cccc(C(F)(F)F)c2)c2cccn2n1	·	-2%[87.6 µM]	?	-2	50µM*	1%[87.6 µM]
COc1ccc(C(=O)N2C[C@@H](CO)[C@H](NC(=O)c3ccccc3)C2)c(OC)n1	·	10%	i	-2	-3%	14%
Cc1cn2nc(C(=O)NCc3cccc(Cl)c3)cc2c(N2CCCC2)n1	i	5%	?	10	?	?
Cc1cccc(NC(=O)N2CC(Oc3ccccc3-c3nc(-c4ccccc4)no3)C2)c1	i	-25%	-3%	8	-13%	-19%
Cn1c(=O)n(C)c2cc(S(=O)(=O)NCC3(O)CCCNCC3)ccc21 (configuration not stated)	i	10%	-19%	-2	-12%	10%
Cc1ccc(C(=O)N2CCC3(CC2)CC(CO)N(C(=O)c2ccccc2)C3)cn1 (configuration not stated)	i	6%	5%	-8	0%	0%
CC1=C[C@@H](CNC(=O)CN(C)C)[C@H](C(C)C)C[C@H]1Cc1nc2ccc(Cl)cc2[nH]1	i	?	?	1	89µM*	?
COc1ccc(-n2nc(C)c([C@@H]3C=C[C@@H](NCc4ccc(F)cc4)C3)c2C)cc1	25µM*	?	28µM*	-5	32µM*	-18%[87.6 µM]
CN(C)C(=O)NC1CCN(c2nccc(Nc3ccccc3Cl)n2)CC1	·	4%	45µM*	1	28µM*	-5%
COc1ccc(CCNC(=O)C2CCCCN2Cc2ccc(-c3cccs3)cc2)cc1 (configuration not stated)	·	14%	?	-3	?	-10%
CC(C)N1CC[C@H](c2nc3ccc(C(F)(F)F)cc3[nH]2)C1	22µM*	1%[87.6 µM]	?	5	-25%[174 µM]	132%[87.6 µM]
CCNC(=O)N1CCCN(S(=O)(=O)c2ccccc2)CCC(=O)NCC1	i	8%	-19%	0	-12%	-6%
Cn1ccc(C(=O)N2CCC3(CC2)OC(=O)N(Cc2ccccc2)C3(C)c2ccccc2)n1 (configuration not stated)	i	-2%	-1%	-9	35µM*	4%

Bioassay records (PubChem BioAssay)
